# Source: PubChem BioAssay (NCI)
# This is part of a sample that, as a whole, favours compounds with a hit. Of some 79,000 tested, about 15% had one in any assay. A number with no mark means an inactive call. The source made the active and inactive calls. Cut-off read from the data, not from the text of the source: active = growth inhibition above about 70%; inactive = the rest.
# Experiments:
# [1] = NCI Yeast Anticancer Drug Screen. Data for the rad52 strain (AID 147);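 note: 0% = growth of vehicle-treated control cultures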; conditions: S. cerevisiae rad52 mutant growth inhibition, stronger effect = higher value
# Procedure, shortened: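 Screen used a yeast mutant impaired in DNA repair. After compound exposure, growth was measured. Values reflect inhibition compared with vehicle-treated cells.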
# [2] = NCI Yeast Anticancer Drug Screen. Data for the wt1 strain (AID 149);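 note: 0% = growth of vehicle-treated wt1 cultures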; conditions: S. cerevisiae wt1 strain (SPY 50644) growth inhibition, stronger effect = higher value
# Procedure, shortened: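 Growth inhibition read against vehicle controls after compound exposure of the wt1 yeast strain.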
# [3] = NCI Yeast Anticancer Drug Screen. Data for the rad50EPP+ strain (AID 151);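 note: 0% = growth of vehicle-treated control cultures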; conditions: S. cerevisiae rad50 mutant strain, stronger effect = higher value
# Procedure, shortened: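 Exposing the rad50EPP+ strain to each compound, growth was compared with vehicle-only cultures to give inhibition.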
# [4] = NCI Yeast Anticancer Drug Screen. Data for the rad50 strain (AID 155);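 note: 0% = growth of vehicle-only cultures of the same strain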; conditions: S. cerevisiae rad50 strain growth inhibition, stronger effect = higher value
# Procedure, shortened: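 Readout: growth inhibition relative to vehicle-treated cultures. Compound exposure was carried out in a genetically defined yeast strain deficient in DNA damage repair.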
# [5] = NCI Yeast Anticancer Drug Screen. Data for the mec2-1 strain (AID 157); conditions: S. cerevisiae mec2-1 strain, stronger effect = higher value
# Procedure, shortened: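 Readout is yeast growth inhibition, normalised to vehicle-treated controls, in the mec2-1 strain exposed to compound.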
# [6] = NCI Yeast Anticancer Drug Screen. Data for the rad14 strain (AID 159);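 note: 0% = growth of vehicle-treated control cultures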; conditions: S. cerevisiae rad14 strain growth inhibition, stronger effect = higher value
# Procedure, shortened: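 Growth inhibition vs vehicle controls; genetically altered yeast strain (DNA damage repair defect) treated with test compounds.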
# [7] = NCI Yeast Anticancer Drug Screen. Data for the sgs1 mgt1 strain (AID 161);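 note: 0% = growth of cultures given vehicle only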; conditions: S. cerevisiae sgs1 mgt1 strain, stronger effect = higher value
# Procedure, shortened: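 This yeast growth screen uses a strain with defined DNA-repair lesions; compound-treated growth is compared with vehicle-treated growth.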
# [8] = NCI Yeast Anticancer Drug Screen. Data for the CLN2oe strain (AID 163);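 note: 0% = growth of vehicle-only control cultures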; conditions: S. cerevisiae CLN2oe strain, stronger effect = higher value
# Procedure, shortened: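 Values reflect how much compound exposure reduced yeast growth, referenced to vehicle-exposed cells. Assay organism is a strain with a defined genetic change affecting cell-cycle control.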
# [9] = NCI Yeast Anticancer Drug Screen. Data for the cln2 rad14 strain (AID 165);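 note: 0% = growth equal to vehicle treated cultures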; conditions: S. cerevisiae cln2 rad14 strain, stronger effect = higher value
# Procedure, shortened: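 Relative to vehicle controls, growth inhibition of compound-treated cln2 rad14 yeast was recorded.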
# [10] = NCI Yeast Anticancer Drug Screen. Data for the bub3 strain (AID 167); conditions: S. cerevisiae bub3 mutant strain, stronger effect = higher value
# Procedure, shortened: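 Readout: yeast growth inhibition, expressed relative to vehicle-only wells. The test organism is a mutant strain from a panel with lesions in DNA repair or checkpoint genes.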
# [11] = NCI Yeast Anticancer Drug Screen. Data for the wt2 strain (AID 169);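 note: 0% = growth of vehicle-treated yeast cultures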; conditions: S. cerevisiae wt2 strain growth inhibition, stronger effect = higher value
# Procedure, shortened: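 Values express reduction in yeast growth under compound treatment, referenced to vehicle-treated cells.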
# [12] = NCI Yeast Anticancer Drug Screen. Data for the mlh1 strain (AID 171);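 note: 0% = growth of vehicle-treated control cultures of the same strain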; conditions: S. cerevisiae mlh1 strain growth inhibition, stronger effect = higher value
# Procedure, shortened: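 Steps: expose the defined-mutant yeast strain to compound; expose a parallel culture to vehicle; measure growth; express compound effect as inhibition relative to the vehicle culture.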
# [13] = NCI Yeast Anticancer Drug Screen. Data for the sgs1 strain (AID 173);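 note: 0% = growth of vehicle-only control cultures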; conditions: S. cerevisiae sgs1 mutant, stronger effect = higher value
# Procedure, shortened: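 Treat defined-mutant yeast with compound; measure growth; calculate inhibition relative to vehicle-treated cells.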
# [14] = NCI Yeast Anticancer Drug Screen. Data for the mlh1 rad18 strain (AID 175); conditions: S. cerevisiae mlh1 rad18 strain growth inhibition, stronger effect = higher value
# Procedure, shortened: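 Test agents were incubated with a yeast strain of defined genotype (DNA damage repair defect). Inhibition of growth was derived by comparison with vehicle-exposed cultures.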
# [15] = NCI Yeast Anticancer Drug Screen. Data for the rad18 strain (AID 177); conditions: S. cerevisiae rad18 mutant growth inhibition, stronger effect = higher value
# Procedure, shortened: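 A genetically defined yeast mutant impaired in DNA damage repair was treated with test compounds, then its growth was measured against cultures receiving vehicle alone.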
# [16] = at 5.0 µM (retest, dose inferred, filed as 0.5)
# [17] = at 50.0 µM (retest, dose inferred, filed as 5.0)
compound,measurement,setting,value
NC(=O)N1c2ccccc2C=Cc2ccccc21,growth inhibition,[1]; at 1.2 µM,-35%
same,growth inhibition,[1]; at 3.7 µM,-36%
same,growth inhibition,[1]; at 11.0 µM,-38%
same,growth inhibition,[1]; at 33.0 µM,-49%
same,growth inhibition,[1]; at 100.0 µM,-41%
same,growth inhibition,[2]; at 1.2 µM,-20%
same,growth inhibition,[2]; at 3.7 µM,-16%
same,growth inhibition,[2]; at 11.0 µM,-24%
same,growth inhibition,[2]; at 33.0 µM,-24%
same,growth inhibition,[2]; at 100.0 µM,-44%
same,growth inhibition,[3]; at 1.2 µM,-49%
same,growth inhibition,[3]; at 3.7 µM,-73%
same,growth inhibition,[3]; at 11.0 µM,-63%
same,growth inhibition,[3]; at 33.0 µM,-91%
same,growth inhibition,[3]; at 100.0 µM,-65%
same,growth inhibition,[4]; at 1.2 µM,-39%
same,growth inhibition,[4]; at 3.7 µM,-14%
same,growth inhibition,[4]; [16],60%
same,growth inhibition,[4]; at 11.0 µM,-24%
same,growth inhibition,[4]; at 33.0 µM,-42%
same,growth inhibition,[4]; [17],99% (active)
same,growth inhibition,[4]; at 50.0 µM,-5.55%
same,growth inhibition,[4]; at 100.0 µM,-53%
same,growth inhibition,[5]; at 1.2 µM,-63%
same,growth inhibition,[5]; at 3.7 µM,-55%
same,growth inhibition,[5]; [16],63%
same,growth inhibition,[5]; at 11.0 µM,-55%
same,growth inhibition,[5]; at 33.0 µM,-69%
same,growth inhibition,[5]; [17],98% (active)
same,growth inhibition,[5]; at 50.0 µM,-3.4%
same,growth inhibition,[5]; at 100.0 µM,-68%
same,growth inhibition,[6]; at 1.2 µM,-42%
same,growth inhibition,[6]; at 3.7 µM,-28%
same,growth inhibition,[6]; at 11.0 µM,-41%
same,growth inhibition,[6]; at 33.0 µM,-37%
same,growth inhibition,[6]; at 100.0 µM,-37%
same,growth inhibition,[7]; [16],-12%
same,growth inhibition,[7]; [17],29%
same,growth inhibition,[7]; at 50.0 µM,15.4%
same,growth inhibition,[8]; at 1.2 µM,5%
same,growth inhibition,[8]; at 3.7 µM,19%
same,growth inhibition,[8]; at 11.0 µM,15%
same,growth inhibition,[8]; at 33.0 µM,7%
same,growth inhibition,[8]; at 100.0 µM,0%
same,growth inhibition,[9]; [16],61%
same,growth inhibition,[9]; [17],38%
same,growth inhibition,[9]; at 50.0 µM,9.25%
same,growth inhibition,[10]; at 1.2 µM,-26%
same,growth inhibition,[10]; at 3.7 µM,-34%
same,growth inhibition,[10]; [16],-17%
same,growth inhibition,[10]; at 11.0 µM,-41%
same,growth inhibition,[10]; at 33.0 µM,-43%
same,growth inhibition,[10]; [17],3%
same,growth inhibition,[10]; at 50.0 µM,15.3%
same,growth inhibition,[10]; at 100.0 µM,-39%
same,growth inhibition,[11]; at 1.2 µM,-25%
same,growth inhibition,[11]; at 3.7 µM,-30%
same,growth inhibition,[11]; at 11.0 µM,-37%
same,growth inhibition,[11]; at 33.0 µM,-38%
same,growth inhibition,[11]; at 100.0 µM,-43%
same,growth inhibition,[12]; at 1.2 µM,-45%
same,growth inhibition,[12]; at 3.7 µM,-31%
same,growth inhibition,[12]; at 11.0 µM,-40%
same,growth inhibition,[12]; at 33.0 µM,-62%
same,growth inhibition,[12]; at 100.0 µM,-55%
same,growth inhibition,[13]; at 1.2 µM,-78%
same,growth inhibition,[13]; at 3.7 µM,-54%
same,growth inhibition,[13]; at 11.0 µM,-51%
same,growth inhibition,[13]; at 33.0 µM,-52%
same,growth inhibition,[13]; at 100.0 µM,-45%
same,growth inhibition,[14]; [16],60%
same,growth inhibition,[14]; [17],100% (active)
same,growth inhibition,[14]; at 50.0 µM,-6.9%
same,growth inhibition,[15]; at 1.2 µM,-49%
same,growth inhibition,[15]; at 3.7 µM,-51%
same,growth inhibition,[15]; at 11.0 µM,-37%
same,growth inhibition,[15]; at 33.0 µM,-64%
same,growth inhibition,[15]; at 100.0 µM,-59%
